Design in all cases: scale not given: direction of the effect not stated beside the values
In assay [1] the target is Protein translocase subunit SecA (Escherichia coli (strain K12)) (UniProt P10408). Nature of the assay: Assay to Identify E. coli SecA ATPase Inhibitors. The assay is classed as functional. Conditions: 30 µM.
Assay [2] concerns the target T1, Ubiquitin-activating enzyme e1, putative (Leishmania donovani (strain BPK282A1)) (UniProt E9BSI1).
T1 sequence (whole entry): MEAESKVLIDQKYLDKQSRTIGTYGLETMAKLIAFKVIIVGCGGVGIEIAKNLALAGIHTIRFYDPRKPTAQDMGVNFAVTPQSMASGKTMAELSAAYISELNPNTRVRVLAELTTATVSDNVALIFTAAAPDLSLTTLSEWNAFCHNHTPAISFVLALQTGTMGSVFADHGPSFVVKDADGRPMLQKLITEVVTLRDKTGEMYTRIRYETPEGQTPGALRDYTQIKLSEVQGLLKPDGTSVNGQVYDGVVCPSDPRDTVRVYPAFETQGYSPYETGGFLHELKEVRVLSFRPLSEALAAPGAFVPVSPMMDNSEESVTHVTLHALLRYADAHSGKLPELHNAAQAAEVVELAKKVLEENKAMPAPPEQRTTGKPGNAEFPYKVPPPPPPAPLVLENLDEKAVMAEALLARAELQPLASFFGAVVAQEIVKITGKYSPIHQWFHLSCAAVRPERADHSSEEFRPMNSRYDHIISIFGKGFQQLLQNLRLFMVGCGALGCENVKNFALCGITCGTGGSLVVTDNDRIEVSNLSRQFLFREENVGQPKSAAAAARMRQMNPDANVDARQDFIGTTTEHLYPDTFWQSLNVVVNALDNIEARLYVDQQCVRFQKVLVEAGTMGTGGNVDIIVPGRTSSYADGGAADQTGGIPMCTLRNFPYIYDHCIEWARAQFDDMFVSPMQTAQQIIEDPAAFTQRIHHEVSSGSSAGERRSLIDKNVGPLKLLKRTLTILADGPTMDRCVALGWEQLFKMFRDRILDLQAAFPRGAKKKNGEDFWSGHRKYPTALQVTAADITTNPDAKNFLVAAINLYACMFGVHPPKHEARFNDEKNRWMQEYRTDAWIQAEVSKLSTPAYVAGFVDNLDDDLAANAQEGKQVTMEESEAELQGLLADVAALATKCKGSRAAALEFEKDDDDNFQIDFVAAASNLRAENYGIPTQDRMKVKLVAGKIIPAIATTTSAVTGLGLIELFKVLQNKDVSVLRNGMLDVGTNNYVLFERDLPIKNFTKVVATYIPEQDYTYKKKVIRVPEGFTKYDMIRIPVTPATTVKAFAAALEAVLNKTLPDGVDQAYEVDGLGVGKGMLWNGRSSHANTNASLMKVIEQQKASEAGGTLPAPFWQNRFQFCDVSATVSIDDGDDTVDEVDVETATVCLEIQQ
The experiment in a line: Leishmania donovani Ubiquitin Activating Enzyme (LdE1). In kind it is functional. Conditions: 30 µM.

In assay [3] the target is AMP-activated protein kinase, AMPK (Homo sapiens) (UniProt P54646+O43741+P54619+Q9UGJ0+Q9Y478+Q13131+Q9UGI9). The experiment in a line: AMP-dependent Kinase enzyme assay. An in vitro enzyme assay that detects ADP turnover that is directly proportional to AMPK activity. This uses naive AMPK that is activated during the assay with MK-8722. The assay is classed as functional. Conditions: 30 µM.

For assay [4], the target named is Sialic acid-binding Ig-like lectin 9 (Homo sapiens) (UniProt Q9Y336). Nature of the assay: Hs-Siglec9 ALPHAscreen SOP 20170721. The conditions noted are these: 10 µM. (Alpha assays give light when donor and acceptor beads are brought close together.)
Sequence of Sialic acid-binding Ig-like lectin 9 (Homo sapiens) (Q9Y336 whole entry): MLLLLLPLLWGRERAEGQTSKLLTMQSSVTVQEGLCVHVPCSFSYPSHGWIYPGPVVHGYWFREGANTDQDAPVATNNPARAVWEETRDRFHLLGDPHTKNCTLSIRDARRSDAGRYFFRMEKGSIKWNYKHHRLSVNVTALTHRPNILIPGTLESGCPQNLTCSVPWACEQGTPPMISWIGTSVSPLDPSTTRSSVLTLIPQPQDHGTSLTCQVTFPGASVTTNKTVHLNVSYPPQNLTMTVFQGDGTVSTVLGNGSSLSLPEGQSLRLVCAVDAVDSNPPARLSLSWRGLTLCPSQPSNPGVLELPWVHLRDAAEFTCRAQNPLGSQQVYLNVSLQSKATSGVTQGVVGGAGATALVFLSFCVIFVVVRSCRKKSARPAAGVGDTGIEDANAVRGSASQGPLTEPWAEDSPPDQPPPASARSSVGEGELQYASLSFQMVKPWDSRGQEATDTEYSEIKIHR
For the next assay, the system named is Trypanosoma cruzi. The experiment in a line: Trypanosoma cruzi phosphomannomutase and mannose-1-phosphate guanylyltransferase assay. In kind it is functional. The conditions noted are these: 10 µM.
For assay [5], the target named is T2, Arginase-2, mitochondrial (Homo sapiens) (UniProt P78540).
T2 sequence (whole entry): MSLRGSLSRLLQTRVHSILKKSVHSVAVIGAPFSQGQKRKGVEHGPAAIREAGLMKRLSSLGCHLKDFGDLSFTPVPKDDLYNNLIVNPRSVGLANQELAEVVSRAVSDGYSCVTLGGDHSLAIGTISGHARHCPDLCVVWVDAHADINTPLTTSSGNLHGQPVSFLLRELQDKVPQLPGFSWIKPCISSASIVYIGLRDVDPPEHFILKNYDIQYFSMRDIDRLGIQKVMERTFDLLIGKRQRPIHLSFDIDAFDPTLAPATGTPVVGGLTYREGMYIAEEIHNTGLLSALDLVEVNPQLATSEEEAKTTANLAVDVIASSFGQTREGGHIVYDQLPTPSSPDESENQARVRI
The experiment in a line: in vitro enzyme assay to detect the production of urea directly proportional to the activity of Arginase II. Further: in the data most compounds retested in dose-response had high values. The assay is classed as functional. Conditions: 33.3 µM.

Assay [6] deals with T3, Proteasome subunit beta (Trypanosoma cruzi) (UniProt O96673).
T3 sequence (whole entry): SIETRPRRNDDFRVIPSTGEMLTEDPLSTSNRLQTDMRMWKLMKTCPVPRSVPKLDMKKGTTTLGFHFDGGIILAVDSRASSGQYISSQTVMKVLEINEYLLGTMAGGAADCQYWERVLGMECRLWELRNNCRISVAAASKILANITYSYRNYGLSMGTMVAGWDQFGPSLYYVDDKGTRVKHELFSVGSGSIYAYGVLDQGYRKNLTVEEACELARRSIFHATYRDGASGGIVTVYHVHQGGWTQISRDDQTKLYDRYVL
The experiment in a line: Trypanosoma cruzi proteasome chymotrypsin-like activity (TcProtChymo) assay. Further: in the data most compounds retested in dose-response had high values. In kind it is functional. The conditions noted are these: 9.37 µM.

The species named for the next assay is Homo sapiens. The experiment in a line: To identify inhibition of the IFN signalling (Jak-Stat) pathway via expression of an eGFP reporter gene under the control of an IFN-stimulated response element (ISRE) containing MxA promoter. The assay is classed as functional. The conditions noted are these: 30 µM. (A reporter such as luciferase makes a cellular process visible.)

The target of assay [7] is T4, Tyrosyl-tRNA synthetase, putative (Trypanosoma cruzi (strain CL Brener)) (UniProt Q4DSP6).
T4 sequence (whole entry): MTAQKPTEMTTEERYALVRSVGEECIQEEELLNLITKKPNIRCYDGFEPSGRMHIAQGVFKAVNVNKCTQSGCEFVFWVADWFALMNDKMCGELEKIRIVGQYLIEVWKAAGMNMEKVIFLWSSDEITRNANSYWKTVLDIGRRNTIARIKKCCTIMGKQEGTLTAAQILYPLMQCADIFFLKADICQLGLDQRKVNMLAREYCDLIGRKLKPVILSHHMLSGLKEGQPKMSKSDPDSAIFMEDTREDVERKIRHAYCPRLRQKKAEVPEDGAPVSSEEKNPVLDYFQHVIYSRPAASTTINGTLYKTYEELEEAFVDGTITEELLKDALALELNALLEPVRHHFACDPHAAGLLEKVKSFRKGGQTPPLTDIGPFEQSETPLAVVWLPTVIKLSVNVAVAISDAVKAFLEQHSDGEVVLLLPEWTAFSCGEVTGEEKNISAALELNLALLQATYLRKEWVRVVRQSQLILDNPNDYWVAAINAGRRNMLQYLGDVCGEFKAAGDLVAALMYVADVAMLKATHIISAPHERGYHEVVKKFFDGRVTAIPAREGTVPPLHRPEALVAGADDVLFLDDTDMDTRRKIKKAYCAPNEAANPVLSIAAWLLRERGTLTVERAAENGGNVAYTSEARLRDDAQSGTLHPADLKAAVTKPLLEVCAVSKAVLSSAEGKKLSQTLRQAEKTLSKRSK
Nature of the assay: Trypanosoma cruzi tyrosyl tRNA synthetase (TcYRS) _High Tyrosine SOP. Further: in the data most compounds retested in dose-response had high values. The assay is classed as functional. Conditions: 30 µM.

Assay [8] deals with T4, Tyrosyl-tRNA synthetase, putative (Trypanosoma cruzi (strain CL Brener)). Nature of the assay: Trypanosoma cruzi tyrosyl tRNA synthetase (TcYRS) SOP. In kind it is functional. Conditions: 30 µM.
Assay [9] has as its target Chromo domain-containing protein 1 (Saccharomyces cerevisiae (strain ATCC 204508 / S288c) (Baker's yeast)) (UniProt P32657). Nature of the assay: ScCHD-1 Enzyme Inhibition Assay. Further: in the data most compounds retested in dose-response had high values. The assay is classed as functional. Conditions: 30 µM.

For some of these results: Entries with a potency or affinity are not part of this list.

Sequence of Protein translocase subunit SecA (Escherichia coli (strain K12)) (P10408 whole entry): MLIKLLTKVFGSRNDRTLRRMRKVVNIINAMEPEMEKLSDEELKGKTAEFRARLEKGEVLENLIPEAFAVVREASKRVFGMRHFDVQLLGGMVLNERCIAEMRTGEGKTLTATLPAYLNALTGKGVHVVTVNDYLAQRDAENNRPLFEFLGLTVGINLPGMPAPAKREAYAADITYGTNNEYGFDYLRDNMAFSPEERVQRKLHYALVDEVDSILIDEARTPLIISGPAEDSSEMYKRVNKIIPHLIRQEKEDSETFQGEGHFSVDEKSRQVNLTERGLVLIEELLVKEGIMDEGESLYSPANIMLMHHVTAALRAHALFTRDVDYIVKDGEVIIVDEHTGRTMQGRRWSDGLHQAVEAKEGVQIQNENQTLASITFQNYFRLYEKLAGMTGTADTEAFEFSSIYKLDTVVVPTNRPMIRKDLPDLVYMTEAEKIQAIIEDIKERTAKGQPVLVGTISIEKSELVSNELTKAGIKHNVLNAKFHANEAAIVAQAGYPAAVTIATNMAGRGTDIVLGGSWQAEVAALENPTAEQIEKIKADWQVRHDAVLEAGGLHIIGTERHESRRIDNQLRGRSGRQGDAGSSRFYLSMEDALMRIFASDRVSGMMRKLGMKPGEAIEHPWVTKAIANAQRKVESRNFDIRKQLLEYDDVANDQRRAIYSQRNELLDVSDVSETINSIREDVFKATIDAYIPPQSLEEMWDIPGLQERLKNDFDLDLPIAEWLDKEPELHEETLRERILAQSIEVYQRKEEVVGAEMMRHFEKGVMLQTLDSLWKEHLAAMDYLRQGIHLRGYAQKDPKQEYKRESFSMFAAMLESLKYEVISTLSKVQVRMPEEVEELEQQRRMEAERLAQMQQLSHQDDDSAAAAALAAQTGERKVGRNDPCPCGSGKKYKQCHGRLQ
Sequence of Chromo domain-containing protein 1 (Saccharomyces cerevisiae (strain ATCC 204508 / S288c) (Baker's yeast)) (P32657 whole entry, the tested form may be a part): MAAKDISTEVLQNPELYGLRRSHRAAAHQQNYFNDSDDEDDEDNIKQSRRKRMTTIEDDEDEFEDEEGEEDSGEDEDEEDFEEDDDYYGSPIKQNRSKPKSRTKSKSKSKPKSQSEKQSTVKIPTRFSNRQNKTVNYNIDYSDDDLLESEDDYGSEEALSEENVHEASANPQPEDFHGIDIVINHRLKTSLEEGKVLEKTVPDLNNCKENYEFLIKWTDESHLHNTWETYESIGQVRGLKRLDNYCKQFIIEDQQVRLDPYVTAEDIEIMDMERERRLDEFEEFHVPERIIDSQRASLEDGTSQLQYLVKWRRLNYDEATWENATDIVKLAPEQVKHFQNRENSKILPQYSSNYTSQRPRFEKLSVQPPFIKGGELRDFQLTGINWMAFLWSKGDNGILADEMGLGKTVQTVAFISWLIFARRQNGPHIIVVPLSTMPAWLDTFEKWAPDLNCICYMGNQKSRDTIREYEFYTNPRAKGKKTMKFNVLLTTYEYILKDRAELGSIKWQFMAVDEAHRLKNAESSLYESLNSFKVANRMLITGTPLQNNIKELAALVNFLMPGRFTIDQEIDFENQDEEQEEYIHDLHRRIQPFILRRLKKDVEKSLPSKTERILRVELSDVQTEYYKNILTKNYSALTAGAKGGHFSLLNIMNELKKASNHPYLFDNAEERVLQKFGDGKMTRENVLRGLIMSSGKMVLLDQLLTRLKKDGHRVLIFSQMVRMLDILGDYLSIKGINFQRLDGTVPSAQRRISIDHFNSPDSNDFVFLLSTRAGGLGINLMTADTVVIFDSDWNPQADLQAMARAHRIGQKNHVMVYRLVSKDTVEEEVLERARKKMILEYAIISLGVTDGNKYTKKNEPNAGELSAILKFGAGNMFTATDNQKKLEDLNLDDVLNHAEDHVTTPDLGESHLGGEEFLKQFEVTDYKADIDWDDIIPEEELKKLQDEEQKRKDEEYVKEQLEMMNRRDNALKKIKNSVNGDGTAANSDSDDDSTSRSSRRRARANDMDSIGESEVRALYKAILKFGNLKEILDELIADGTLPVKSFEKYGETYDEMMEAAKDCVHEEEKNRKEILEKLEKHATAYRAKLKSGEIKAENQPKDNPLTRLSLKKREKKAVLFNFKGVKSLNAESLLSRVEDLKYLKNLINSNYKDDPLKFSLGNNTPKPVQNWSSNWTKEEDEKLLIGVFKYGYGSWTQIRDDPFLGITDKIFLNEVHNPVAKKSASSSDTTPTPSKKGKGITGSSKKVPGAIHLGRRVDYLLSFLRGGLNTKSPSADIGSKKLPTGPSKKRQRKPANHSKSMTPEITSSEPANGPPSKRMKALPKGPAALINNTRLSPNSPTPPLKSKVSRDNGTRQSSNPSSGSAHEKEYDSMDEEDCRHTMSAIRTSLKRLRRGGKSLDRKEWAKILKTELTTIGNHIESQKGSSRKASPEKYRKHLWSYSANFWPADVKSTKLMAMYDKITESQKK

In the case of `CN1CC(=O)N(c2cccnc2)CC12CCN(C(=O)C1CCCCC1)C2` (stereo not drawn), the Percent Effect in [1] was 0.868%; in assay [2], 10.7%; in assay [3], 6.75%; in assay [4] it was 12.8%; in the assay on Trypanosoma cruzi, -1.74%; in assay [5] it was -72.9%. For the same molecule, the Percent Effect in assay [6] was 12.3%; in the assay filed under Homo sapiens it was 24%; in assay [7], 3.12%; in assay [8], 2.5%; in assay [9], -2.49%.
Consider `CC1CCN(C(=O)c2ccn(COc3ccc(F)cc3)n2)CC1`, for which the Percent Effect in [1] was -1.66%; in assay [2], 5.2%; in assay [3], -0.0433%; in [4], 10.1%; in the assay with Trypanosoma cruzi it was 2.26%; in [5] it was -5.52%. The Percent Effect in [6] was 25%; in the assay filed under Homo sapiens, -6.17%; in assay [7], 6.45%; in assay [8], 16.1%; in assay [9], -3.54%.
Take `CCc1nccn1C1CCCN(C(=O)CCCNc2ncccn2)C1` (stereo not drawn): the Percent Effect in [1] was -4.28%; in [2] it was 3.8%; in assay [3] it was 4.55%; in assay [4], 1.92%; in the assay with Trypanosoma cruzi it was -2.77%; in [5], 2.8%. Further, the Percent Effect in assay [6] was 6%; in the assay listed under Homo sapiens, 9.01%; in assay [7], 4.17%; in [8], 10.1%; in [9] it was -14.2%.
Regarding `Cn1cccc1C(=O)N1CCn2cc(CNC(=O)CC3CC3)nc2C1`, the Percent Effect in assay [1] is -2.92%; in assay [2], 13.3%; in assay [3] it was 10.1%; in [4] it was -5.14%; with Trypanosoma cruzi, 4.13%; in [5], -0.233%. Besides, the Percent Effect in assay [6] is 6.61%; in the assay filed under Homo sapiens, 0.949%; in [7], 8.51%; in assay [8] it was 16.7%; in [9], -6.08%.
With `CCN(c1ccc(C(=O)N2CCCC(C)C2)cc1)S(=O)(=O)CC` (stereo not drawn), the Percent Effect was -1.59% in assay [1]; -4.17% in [2]; 8.62% in assay [3]; -2.11% in [4]; 0.0972% in the assay with Trypanosoma cruzi; -3.09% in assay [5]. Also, the Percent Effect is 9.3% in assay [6]; 23.2% in the assay listed under Homo sapiens; -2.1% in assay [7]; -7.69% in assay [8]; 1.02% in [9].
`Cc1oc(-c2nc(C#N)c(N(C)C)o2)cc1S(=O)(=O)N1CCCC1`: the Percent Effect is -3.98% in assay [1]; 4% in [2]; -2.67% in [3]; 8.99% in [4]; 2.75% with Trypanosoma cruzi; -7.92% in assay [5]. The Percent Effect in [6] is 17.2%; in the assay filed under Homo sapiens it was -8.23%; in assay [7] it was 1.06%; in [8] it was 10.3%; in [9] it was -0.712%.
Consider `CCc1c(C)nc2n(c1=O)CC(C(=O)Nc1ccccc1F)CS2` (stereo not drawn), for which the Percent Effect was -5.58% in [1]; 18.2% in [2]; -0.318% in [3]; 8.95% in assay [4]; 0.888% with Trypanosoma cruzi; -1.94% in assay [5]. Also, the Percent Effect was 7.83% in assay [6]; 9.05% in the assay filed under Homo sapiens; 6.35% in assay [7]; 16.7% in [8]; -4.84% in [9].
As to `Cc1nn(C)c(Cl)c1C1CCCN1C(=O)c1ccc2c(c1)OCO2` (stereo not drawn), the Percent Effect in assay [1] is -1.18%; in [2] it was -2.7%; in assay [3], -7.03%; in assay [4], -0.722%; in the assay with Trypanosoma cruzi, -5.38%; in assay [5] it was -2%. Also, the Percent Effect in [6] was -0.901%; in the assay listed under Homo sapiens, 13.8%; in [7], 0.493%; in assay [8], -6.17%; in assay [9] it was 0.203%.
